The values that follow come from PubChem BioAssay (EPA / NIEHS).

Records with an inconclusive call do not appear. The source made the active and inactive calls. The calls were made as follows: active = hit-call score of the fitted dose curve at least 0.9, where 1 is the maximum; inconclusive = response in the unintended direction; inactive = score below 0.9.

Read-out in this assay: ABC Transporter (ABCB11), ABCB11 (gene 8647)
The assay can be described thus: CLD_ABCB11_6hr: CellzDirect (CLD) Gene Expression Assay for ABC Transporter (ABCB11) at 6 hours (AID 2283675).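 Also: hits raise ABCB11 mRNA level so AC50 marks induction.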 The protocol:
CLD_6hr is a cell-based, multiplexed-readout assay that uses hepatocyte, a human liver primary cell, with measurements taken at 6 hours after chemical dosing in a 96-well plate.CLD_ABCB11_6hr is one of 16 assay component(s) measured or calculated from the CLD_6hr assay. It is designed to make measurements of mRNA induction, a form of inducible reporter, as detected with chemiluminescence signals by Quantitative Nuclease Protection Assay (qNPA) technology.Data from the assay component CLD_ABCB11_6hr was analyzed at the endpoint, CLD_ABCB11_6hr, in the positive analysis fitting direction relative to DMSO as the negative control and baseline of activity. Using a type of inducible reporter, gain-of-signal activity can be used to understand changes in the reporter gene as they relate to the gene ABCB11. Furthermore, this assay endpoint can be referred to as a primary readout. To generalize the intended target to other relatable targets, this assay endpoint is annotated to the transporter intended target family, where subfamily is ABC transporter.
Human hepatocyte cultures were treated daily for two consecutive days with fresh dosing solutions containing appropriate concentrations of the 320 ToxCast chemicals (chemical identities were blinded to CellzDirect and other ToxCast collaborators), vehicle control (0.2% DMSO), and positive control inducers as summarized in Table 1. Due to the large number of treatment groups and chemicals examined, the ToxCast chemicals were divided into two groups (spanning two independent cultures of hepatocytes from separate donor preparations (Hu778: ToxCast plates 1 and 2; Hu776: ToxCast plates 3 and 4). Each preparation of human hepatocyte cultures was treated with respective vehicle control, medium only control, set of six positive controls/reference chemicals for the five hepatic receptor pathways, and a subset of eight of the ToxCast chemicals (indoxacarb, pyrithiobac-sodium, norflurazon, cyhalofop-butyl, methomyl, thiram, acetochlor, and propiconazole). These replicate data, coupled with internal replicates designed within the blinded ToxCast chemical library, provided additional data to evaluate interindividual differences between hepatocyte preparations and their potential impact on chemical profiles.Cell morphology and integrity were evaluated using phase-contrast microscopy as an indicator of hepatocyte cell health (Tyson & Green, 1987). Cultures for each treatment group (i.e., media, vehicle [0.2% DMSO], positive control inducers [multiple concentrations], and the ToxCast chemicals [multiple concentrations]) were observed and cell morphology was assessed relative to vehicle control cultures at each harvest time point (0, 6, 24, or 48 h). […] Images were evaluated at the conclusion of the study to assess changes in cell integrity and account for the effects of chemical exposure on uncharacteristic changes in concentration-dependent gene expression profiles. The results from these determinations of apparent cytotoxicity were annotated (yes/no) alongside the corresponding qNPA data for reference.At the conclusion of each treatment period, hepatocyte cultures (96-well) were washed with 1 volume of HBSS, lysed by addition of 25 ul ArrayPlate lysis buffer (HTG, Tucson, AZ), and 70 ul/well of Denaturation Oil, denatured by incubation at 95C for 10 min, and frozen at approximately -70C until analysis by nuclease protection assay (qNPA) (Roberts et al., 2007). For qNPA analysis, cell lysates were thawed at 50C for approximately 30 min, qNPA probes were added, and samples were incubated at 95C for 10 min to begin the detection process by denaturing the target RNA, dissociating the duplexes and secondary structure hybridization. At the conclusion of the hybridization period, S1 nuclease reagent was added to each sample to digest all nonprotected nucleotides at 50C for 60-90 min. […]
On to `CCCN(CCC)c1c([N+](=O)[O-])cc(C(F)(F)F)c(N)c1[N+](=O)[O-]`, for which the result was inactive. The result for `Oc1ccc(C(c2ccc(O)cc2)C(Cl)(Cl)Cl)cc1` reads “inactive”; that for `CCN(Cc1c(F)cccc1Cl)c1c([N+](=O)[O-])cc(C(F)(F)F)cc1[N+](=O)[O-]`, “inactive”; that for `N#CSCSc1nc2ccccc2s1`, “inactive”. The result for `C#CCOC(=O)[C@@H](C)Oc1ccc(Oc2ncc(Cl)cc2F)cc1` reads “inactive”. Take `OB(O)O`: the compound was classed as inactive. `CC1(C)C(C=C(Cl)Cl)C1C(=O)OCc1cccc(Oc2ccccc2)c1` (centres undefined): the compound was classed as inactive. `CCCCOC(=O)[C@@H](C)Oc1ccc(Oc2ccc(C(F)(F)F)cn2)cc1`: the outcome was inactive. Regarding `CCCCC(CC)CN1C(=O)C2C3C=CC(C3)C2C1=O` (centres undefined), the compound was called inactive. The result for `CCCCCOC(=O)COc1cc(N2C(=O)C3=C(CCCC3)C2=O)c(F)cc1Cl` reads “inactive”. As for `S=C([S-])NCCNC(=S)[S-].[Mn+2]`, the entry is “inactive”; as for `CN(C)C(=O)Nc1ccc(Cl)c(Cl)c1`, “inactive”; as for `CCC(O)=C1C(=O)CC(C(=O)O)CC1=O` (centres undefined), “inactive”. The result for `COC(=O)c1ccccc1C(=O)O` reads “inactive”; that for `COC(=O)c1cccc(C)c1S(=O)(=O)NC(=O)Nc1nc(OCC(F)(F)F)nc(N(C)C)n1`, “inactive”. For `c1ccc(Nc2ccccc2)cc1`, the result was inactive.

For the compound `CCCOC(=O)c1ccc(C(=O)OCCC)nc1`, the outcome was inactive. The result for `CC(C)(c1ccc(O)cc1)c1ccc(O)cc1` reads “inactive”; that for `COC(=O)c1ccc(I)cc1S(=O)(=O)NC(=O)Nc1nc(C)nc(OC)n1`, “inactive”. Take `CCOC(=O)NCCOc1ccc(Oc2ccccc2)cc1`: the outcome was inactive.

In the case of `COc1c(Cl)ccc(Cl)c1C(=O)O`, the call was inactive. The result for `CCCCOC(=O)C(C)Oc1ccc(Oc2ccc(C(F)(F)F)cn2)cc1` (centres undefined) reads “inactive”; that for `CCC(C)OC(=O)N1CCCCC1CCO` (centres undefined), “inactive”.

With `CSC(=O)c1cccc2nnsc12`, the compound was classed as inactive. On to `O=C(Nc1ccc([N+](=O)[O-])cc1Cl)c1cc(Cl)ccc1O`, for which the compound was called inactive. As for `CCCCC(CC)COC(=O)c1ccccc1C(=O)O` (centres undefined), the entry is “inactive”.

Regarding `S=C(S)NCCNC(=S)S.[Mn+2].[S-]C([S-])=NCCN=C([S-])[S-].[Zn+2]`, the compound was called inactive.

Consider `COC(=O)c1ccccc1S(=O)(=O)NC(=O)Nc1nc(OC(F)F)cc(OC(F)F)n1`, for which the compound was called inactive. The result for `CCNc1nc(N)nc(Cl)n1` reads “inactive”. `CCOC(=O)[C@H](C)Oc1ccc(Oc2nc3ccc(Cl)cc3o2)cc1`: the call was inactive. As for `CCSC(=O)N(CC(C)C)CC(C)C`, the entry is “inactive”; as for `CCCOC(=O)NCCCN(C)C`, “inactive”; as for `CCOC(=O)C(C)Oc1ccc(Oc2nc3ccc(Cl)cc3o2)cc1` (centres undefined), “inactive”.

Consider `COc1nc(C)nc(NC(=O)NS(=O)(=O)c2ccccc2OCCCl)n1`, for which the compound was classed as inactive.
